The nature of assay [1]: NCI Yeast Anticancer Drug Screen. Data for the rad50 strain (AID 155).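 Further: 0% = growth of vehicle-only cultures of the same strain.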 The settings on record: S. cerevisiae rad50 strain growth inhibition; at 50.0 µM; active compounds read high. A digest of the protocol:
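Growth of the mutant yeast was measured after compound exposure and referenced to vehicle-treated cultures.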

Assay [2] in a line: NCI Yeast Anticancer Drug Screen. Data for the mec2-1 strain (AID 157). As to conditions: S. cerevisiae mec2-1 strain, at 50.0 µM, active compounds read high. A digest of the protocol:
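mec2-1 yeast strain, carrying an alteration in DNA damage repair or cell cycle control, was exposed to compounds; growth inhibition was measured relative to vehicle-treated controls.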

Assay [3] can be described thus: NCI Yeast Anticancer Drug Screen. Data for the sgs1 mgt1 strain (AID 161).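 Further: 0% = growth of cultures given vehicle only.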 As to conditions: S. cerevisiae sgs1 mgt1 strain, at 50.0 µM, active compounds read high. A digest of the protocol: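 Yeast cells carrying a defined DNA-repair defect were exposed to test compounds. Growth inhibition was measured relative to vehicle-treated controls.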
A short description of assay [4]: NCI Yeast Anticancer Drug Screen. Data for the cln2 rad14 strain (AID 165).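 Further: 0% = growth equal to vehicle treated cultures.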 As to conditions: S. cerevisiae cln2 rad14 strain, at 50.0 µM, active compounds read high. A digest of the protocol: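 Yeast carrying cln2 and rad14 alterations (cell cycle control and DNA damage repair) were exposed to compounds. Growth inhibition was measured against vehicle-treated controls.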

The nature of assay [5]: NCI Yeast Anticancer Drug Screen. Data for the bub3 strain (AID 167). The settings on record: S. cerevisiae bub3 mutant strain, at 50.0 µM, active compounds read high. A digest of the protocol:
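Whole-cell yeast assay. The mutant strain was incubated with compounds, and growth inhibition was determined by comparison with vehicle-treated cells.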

Assay [6] is described as follows: NCI Yeast Anticancer Drug Screen. Data for the mlh1 rad18 strain (AID 175). As to conditions: S. cerevisiae mlh1 rad18 strain growth inhibition; at 50.0 µM; active compounds read high. A digest of the protocol: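 Growth inhibition of the yeast strain was measured after compound exposure and expressed relative to vehicle-treated controls. The strain carries defined defects in DNA damage repair.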

Results on 19 compounds are retold here after PubChem BioAssay (NCI).

Values joined by “and” are separate entries in the source; they are usually repeats but may differ in a detail not shown here. Identical values can stand only once. About 79,000 compounds went through this panel and 15% of them were active in at least one assay; those are over-represented in the sample as a whole. Unmarked numbers belong to inactive results. Active and inactive are the calls of the source. No stated cut-off is given here; in the data, active means growth inhibition above about 70%; inactive means the rest.

Take `CNC(C)C(O)c1ccccc1` (centres undefined): the growth inhibition in assay [1] was 15.3% and 4.1%; in assay [2], -14.3% and -2.1%; in assay [3], 7.45% and -21.6%; in assay [4], 14.9% and 10.5%; in assay [5] it was 10% and -5.85%; in assay [6], 13.3% and 8.9%.
Consider `CC1(C)N=C(c2ccccc2)C2(c3ccccc3)N1C2(C)C` (centres undefined), for which the growth inhibition in assay [1] is -1.8%; in assay [2] it was 11.3%; in assay [3], 16.8%; in assay [4] it was -0.3%; in assay [5] it was 5.6%; in assay [6], -18.1%.
For `OC(c1ccccc1)C(NC1CCCCC1)c1ccccc1` (centres undefined), the growth inhibition in assay [1] is -4.5%; in assay [2], -18.6%; in assay [3] it was -0.75%; in assay [4] it was -24.2%; in assay [5], -6.3%; in assay [6], -56%.
On to `NC(=NC(c1ccccc1)c1ccccc1)N[N+](=O)[O-]`, for which the growth inhibition in assay [1] is -4.1%; in assay [2], 5.3%; in assay [3], -12.6%; in assay [4], 2.95%; in assay [5], 7.45%; in assay [6], -17.9%.
For the compound `CSCCC(N)C(=O)O` (centres undefined), the growth inhibition was -50.4% and -3.35% in assay [1]; 9.55% and -25.1% in assay [2]; -6% and -7.65% in assay [3]; -27.8% and -1% in assay [4]; 32.4% and -11.6% in assay [5]; -103% and -2.65% in assay [6].
`CC(C)(C[N+](=O)[O-])C[N+](=O)[O-]`: the growth inhibition was -1.45% in assay [1]; -34.1% in assay [2]; 15.6% in assay [3]; -19.1% in assay [4]; -1.7% in assay [5]; 10.9% in assay [6].
As to `Cc1c2ccccc2c(CNCCSCCCl)c2ccc3ccccc3c12`, the growth inhibition is 97.2% (active) in assay [1]; 98.5% (active) in assay [2]; 98.4% (active) in assay [3]; 98.3% (active) in assay [4]; 97.5% (active) in assay [5]; 98.8% (active) in assay [6].
For `COP(=O)(OC)/C(C#N)=C/c1ccco1`, the growth inhibition is -35.3% in assay [1]; -29.1% in assay [2]; -46.5% in assay [3]; -27.8% in assay [4]; -42.6% in assay [5]; -41.1% in assay [6].
Take `CC1(CCN)COC(c2ccccc2)(c2ccccc2)OC1` (tested in a mixture with another compound): the growth inhibition is 20.1% in assay [1]; 4.15% in assay [2]; -0.7% in assay [3]; 31.4% in assay [4]; 10.2% in assay [5]; 43.2% in assay [6].
Turning to `CC(C)c1cc2c(cc1O)C1(C)CCCC(C)(C)C1CC2=O` (centres undefined), the growth inhibition in assay [1] is 27.4%; in assay [2], 32.3%; in assay [3], 19.9%; in assay [4], 22.4%; in assay [5], 27.9%; in assay [6] it was 34.6%.
Consider `CCCCCCCCCCC[CH2][Hg][CH2]CCCCCCCCCCC`, for which the growth inhibition in assay [1] was 9.8%; in assay [2], -1.05%; in assay [3] it was 4%; in assay [4], -4.65%; in assay [5], 4.55%; in assay [6], -4.3%.
As to `C1CC[N-]CC1.CC(=N\O)/C(C)=N/O.CC(=N\O)/C(C)=N/O.C[C-]=O.[Co+2]`, the growth inhibition in assay [1] is -3.6%; in assay [2], 18.4%; in assay [3] it was 10.3%; in assay [4], 23.6%; in assay [5] it was 19%; in assay [6], 14.4%.
In the case of `O=C(Nc1ccccc1)C(Cl)(Cl)Cl`, the growth inhibition in assay [1] was -10.1%; in assay [2], -25.8%; in assay [3], 11.1%; in assay [4] it was -10.2%; in assay [5], -9.8%; in assay [6], 19.8%.
Take `O=C(O)c1cccc(P(=O)(O)O)c1`: the growth inhibition in assay [1] was 14.3% and 9.3%; in assay [2], -19.3% and -12.9%; in assay [3], -5.25% and 17.4%; in assay [4] it was 2.35% and 28.6%; in assay [5], -4% and -10.6%; in assay [6], 2.55% and -0.35%.
Turning to `C[N+](C)(C)CCP(=O)([O-])O`, the growth inhibition in assay [1] was -3.3%; in assay [2], 0%; in assay [3], 1.55%; in assay [4], -13.1%; in assay [5], -3.1%; in assay [6] it was 5.45%.
Turning to `c1ccc2c(c1)cc1ccc3cccc4ccc2c1c34`, the growth inhibition in assay [1] is -6.9%; in assay [2] it was -14.9%; in assay [3], 7.15%; in assay [4], 15.5%; in assay [5] it was 14.4%; in assay [6], 9.9%.
As to `CC(C(O)c1cccnc1)[N+](=O)[O-]` (centres undefined), the growth inhibition in assay [1] is -21.8%; in assay [2], -4.35%; in assay [3], -23.6%; in assay [4], -10.1%; in assay [5], 3.95%; in assay [6] it was -17.4%.
`Clc1ccc(Br)cc1`: the growth inhibition was 4.25% in assay [1]; -1.55% in assay [2]; -5.75% in assay [3]; -7.95% in assay [4]; 0.45% in assay [5]; -1.35% in assay [6].
Turning to `CN1C(=O)C(=Cc2cccc([N+](=O)[O-])c2)C(=O)N(C)C1=O`, the growth inhibition was 17.4% in assay [1]; 14.3% in assay [2]; 2.15% in assay [3]; 26.1% in assay [4]; 10.8% in assay [5]; -9.55% in assay [6].
